Bioassay records from PubChem.
Only some compounds are listed: those with a hit (about 3.7% of all), similar ones and a draw of the others.
WRN helicase inh = WRN helicase (human) inhibition | Q14191 | 360,000 compounds, 0.46% hits | WRN helicase unwinding, fluorescent forked duplex, kinetic | Potency, µM (highest dose often 114 µM), inactives show top-dose activity change, negative = inhibition, hits mostly inhibitors; further: potency means the concentration at half of the fitted maximal effect; on the % scale 0 is the no-effect control and ±100 the full control effect; nearly all actives have a fitted effect of over 55% in size
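Fluorescence dequenching readout, ex 525 nm/em 598 nm, kinetic mode: forked duplex DNA (100 nM final) with adjacent fluorophore and quencher unwound by WRN (20 nM final) with 2 mM ATP. Compound preincubation 15 min, room temperature.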
PI5P4K alpha inh = PI5P4K alpha (human) kinase inhibition | P48426 | PI5P4Kalpha enzyme, ADP-Glo luminescence, 60 min; hits give low values | max response, % | 330,000 compounds, 1.2% hits | AID 652105; active means max response of -50% or lower; inconclusive means between -30% and -50%; inactive means -30% or higher; further: value at the top dose of about 77 µM; on the % scale 0 is the no-effect control and ±100 the full control effect
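ADP-Glo luminescence end-point read after a 60 min room-temperature kinase reaction of PI5P4Kalpha plus substrate, initiated with ATP at 5 microM final. Buffer: 0.038 M HEPES pH 7.4, EGTA, 0.1% CHAPS, 5% DMSO.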
VDR inh = blocks the human vitamin D receptor | P11473 | VDR-SRC2-3 peptide fluorescence polarization, 2 h | Potency, µM, without a hit: max response, negative = inhibition, hits mostly inhibitors | 400,000 compounds, 0.93% hits; further: potency means the concentration at half of the fitted maximal effect; on the % scale 0 is the no-effect control and ±100 the full control effect
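VDR–SRC2-3 interaction, FP format. Cmpds 23 nl via pintool, brief spin, 2 h ambient incubation.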
FEN1 inhibitor = human FEN1 inhibition. P39748. Recombinant FEN1 flap cleavage, fluorescence, 15 min. Potency, µM (top dose mostly 114 µM), for inactives: top-dose activity change, negative = inhibition, actives largely listed as inhibitors. 390,000 compounds, 0.35% hits. AID 588795; further: potency means the concentration at half of the fitted maximal effect; on the % scale 0 is the no-effect control and ±100 the full control effect; nearly all actives have a fitted effect of over 65% in size
Target sequence (P39748 whole entry, looked up): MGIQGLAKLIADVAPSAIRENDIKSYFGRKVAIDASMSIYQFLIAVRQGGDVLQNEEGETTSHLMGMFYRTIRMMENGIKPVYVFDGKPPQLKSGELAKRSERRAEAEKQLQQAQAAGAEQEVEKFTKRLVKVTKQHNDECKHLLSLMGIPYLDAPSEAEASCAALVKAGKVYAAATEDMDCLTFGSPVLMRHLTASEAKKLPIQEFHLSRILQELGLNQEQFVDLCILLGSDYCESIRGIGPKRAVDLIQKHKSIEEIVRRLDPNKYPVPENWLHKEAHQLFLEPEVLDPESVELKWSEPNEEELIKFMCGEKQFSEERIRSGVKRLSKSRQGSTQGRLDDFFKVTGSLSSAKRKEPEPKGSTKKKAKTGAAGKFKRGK
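Concentration–response screening of FEN1 (10 nM): 15 min compound preincubation at room temperature, reaction started with 50 nM substrate and read at 0 and 15 min. Corrected, normalized data were fitted by a four-parameter Hill equation.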
TCR act = activators of T cell receptors | primary human leukocytes, anti-CD3, IL-2 HTRF, 48 h | Potency, µM (doses to about 9.22 µM), without a hit: top-dose activation of IL-2 secretion, usual class: activators | 330,000 tested, under 10 active; further: % of control where 0% means no effect
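Using a-CD3 beads without co-stimulation, primary human leukocytes were exposed to compounds for 48 hr. An HTRF IL-2 kit measured the cytokine, with europium-to-d2 energy transfer producing emission at 665nm upon 320nm excitation.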
PLK1 PBD inh = PLK1 (human) polo-box domain binding inhibition; P53350; Plk1 PBD binding of FITC phosphopeptide, fluorescence polarization; Potency, µM, for inactives: max response, negative = inhibition, actives largely listed as inhibitors; 360,000 compounds, 2.8% hits; further: potency means the concentration at half of the fitted maximal effect; series mostly up to about 57 µM; on the % scale 0 is the no-effect control and ±100 the full control effect; nearly all actives have a fitted effect of over 65% in size
* marks the source's active call; other numbers are inactive results; ? = inconclusive; / = not tested or not shown; [ ] = remark or other dose. Unless noted, the call rests on the fitted dose curve; in most records, active means well fitted curve in the direction sought with a large enough effect; inconclusive means small, poorly fitted or top-dose-only effect, or another doubt; inactive means no such curve, though single readings can be large; an effect the other way counts as inactive or inconclusive.

SMILES	WRN helicase inh	PI5P4K alpha inh	VDR inh	FEN1 inhibitor	TCR act	PLK1 PBD inh
Cc1ccc2onc(CC(=O)Nc3cc(F)ccc3F)c2c1	/	/	-4%	-1%	/	/
NC(=O)c1ccc(NC(=O)COC(=O)CCC(=O)c2ccc(Cl)cc2)cc1	-1%	-26	-12%	-6%	-4%	24µM*
COCCNS(=O)(=O)c1ccc2c(c1)C(=NO)c1cc(S(=O)(=O)NCCOC)ccc1-2	7%	-6	2%	-16%	-2%	-12%
COc1ccc(-c2coc3c(CN4CCOCC4)c(O)ccc3c2=O)cc1	4%	1	-4%	17%	-7%	-4%
Cc1ncc(C[n+]2csc(CCO)c2C)c(N)n1	1%	-3	1%	21%	1%	-11%
CSc1nc(O)c(C(c2ccc(O)cc2)c2c(O)nc(SC)[nH]c2=O)c(=O)[nH]1	-3%	?	?	8%	-8%	?
O=[N+]([O-])c1cc(-c2ccc(/C=N\n3cnnc3)o2)cc([N+](=O)[O-])c1	-25%	-59*	-6%	-7%	2%	-15%
CCOC(=O)C1=NN(c2ccccc2)C(=O)/C1=C\c1ccc(N(C)C)cc1	-5%	1	?	-1%	-3%	1.9µM*
COc1cc(C(C[N+](=O)[O-])c2c(N)n(C)c(=O)n(C)c2=O)ccc1O (stereo unspecified)	2%	-3	?	0%	3%	-5%
COc1cc(/C=C2/C(=O)NN(c3ccc(Cl)cc3)C2=O)cc(OC)c1O	-26%	-3	?	-11%	-2%	11%
O=C(COC(=O)c1cc(-c2ccc(Cl)s2)nc2ccccc12)NCc1ccco1	35µM*	?	79µM*	3%	16%	?
O=[N+]([O-])c1ccc(S(=O)(=O)Nc2nc(-c3ccccc3)cs2)cc1	1%	0	-1%	4%	2%	?
CC(=O)c1ccc(NC(=O)CSc2nnc3ccc(-c4ccc(Br)cc4)nn23)cc1	/	/	3%	2%	/	/
CN(C)c1ccc(/C=C/N2C=CCc3c2ccc2ccccc32)cc1	/	/	/	11µM*	/	/
C=C(C)COc1ccc2c(CC)cc(=O)oc2c1	2%	-22	?	4%	2%	13µM*
O=C(O)[C@H](O)[C@@H](O)[C@H](O)[C@H](O)CO	/	/	-9%	/	/	/
CCCSc1ncc(Cl)c(C(=O)N2CCN(c3ccc(OC)cc3)CC2)n1	/	/	-1%	2%	/	/
CCCc1nnc(SCC(=O)N2CCOCC2)n1CCCOC	16%	2	-15%	0%	-5%	17µM*
Cc1ccc(C)c(Cn2cc(CCC(=O)NC3CCCCC3)c3ccccc32)c1	/	/	-2%	1%	/	/
CSc1ccc(C(=S)N2CCN(C(c3ccccc3)c3ccccc3)CC2)cc1	1%	-2	?	-16%	-1%	13µM*
C=CCN=Cc1c(C)[nH]n(-c2ccccc2)c1=O	-23%	-8	-16%	-3%	-8%	-3%
COc1ccc(Cc2nnc(NS(=O)(=O)c3ccc(Cl)cc3)s2)cc1OC	-16%	-7	1%	3%	/	30µM*
O=C(Cn1ccn(-c2ccc(F)cc2)c(=O)c1=O)Nc1ccccc1C(F)(F)F	/	/	1%	-1%	/	/
O=C(CCN1CCN(S(=O)(=O)c2cccc([N+](=O)[O-])c2)CC1)Nc1ccccc1F	-5%	-13	-27%	18%	-2%	27µM*
Cc1cc(O)c2c(c1O)C(=O)C(O)=C(O)C2=O	/	/	8.9µM*	/	/	/
SMILES	WRN helicase inh	PI5P4K alpha inh	VDR inh	FEN1 inhibitor	TCR act	PLK1 PBD inh
CC(CCC#N)[N+](=O)[O-] (stereo unspecified)	/	/	-6%	/	/	/
COc1cccc(N2CCN(C3C(=O)c4ccccc4N3C(C)=O)CC2)c1 (stereo unspecified)	/	/	18%	13%	/	/
NC(=O)C1(N2CCCCC2)CCN(C(=O)Nc2ccc(F)cc2F)CC1	/	/	-9%	10%	/	/
CCOc1ccc(C2CC(c3ccccc3C)n3nc(N)nc3N2)cc1 (stereo unspecified)	-4%	-11	?	-9%	9%	21µM*
C[C@H](O)[C@H](O)[C@H]1CNc2nc(N)[nH]c(=O)c2N1	-2%	?	79µM*	12%	-1%	27µM*
Cc1nc2nc(CCNS(=O)(=O)c3ccc(Cl)cc3)cn2nc1C	13%	-8	89µM*	6%	-1%	0%
COc1ccc(N2C(=O)[C@H]3CCC=C[C@H]3[C@@H]2c2ccccc2Br)cc1	-12%	0	?	-18%	2%[46.1 µM]	-19%
Cc1ccc(S(=O)(=O)n2nc(-c3ccco3)nc2NCc2ccccc2Cl)cc1	/	/	16%	-12%	/	/
CC(C)CCn1c(O)c(N=NC(=O)Cn2ccc(C(F)(F)F)n2)c2ccccc21	-6%	-16	79µM*	4%	2%	24µM*
O=C(O)CSc1nnc(-c2ccccc2)c(-c2ccccc2)n1	-1%	-27	?	10%	8%	9.5µM*
COCCNc1nc(NCc2ccccc2OC)c2sccc2n1	-2%	2	/	/	/	-5%
O=C(O)CN1C(=O)/C(=C\c2cn(-c3ccccc3)nc2-c2ccccc2)SC1=S	-27%	?	?	?	0%	21µM*
COc1ccc(Oc2nc3c(c(=O)n(Cc4ccccc4Cl)c(=O)n3C)n2C)cc1	/	/	-2%	-8%	/	/
CC1(C)Cc2c(cnn2-c2ccc(F)cc2)C(NC(=O)C2=NNC(=O)CC2)C1 (stereo unspecified)	5%	?	?	?	2%	3µM*
COc1ccc2c(c1)CCC1C2=NN(/C(C)=C\C(C)=O)C1c1ccc(F)cc1 (stereo unspecified)	4%	-13	?	-25%	1%	12µM*
CC(C)(C)n1ncc2c(=O)n(Cc3ccc(SC(F)(F)F)cc3)cnc21	/	/	/	0%	/	/
COc1cc(/C=C2\Oc3cc(O)ccc3C2=O)ccc1O	?	-61*	2%	?	-1%	11%
Cc1cc(=O)n2nc(-c3ccccc3)sc2n1	-6%	-10	9%	1%	-6%	-14%
COC(=O)c1ccc2nc(NC(=O)CN3C(=O)CCC3=O)sc2c1	-9%	?	-1%	-7%	7%	12µM*
N#CCSc1nc2sccc2c(=O)n1-c1ccccc1	-11%	-70*	-4%	-5%	3%	-5%
